This is an account of results in PubChem BioAssay (NCI).

The structures appear in SMILES notation. This is part of a sample that, as a whole, favours compounds with a hit. Of some 83,000 tested, about 20% had one in any assay.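 Values shown are percent growth following 48 h exposure of cells in 96-well plates to a single concentration of compound; below 10 was considered active.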 A number with no mark means an inactive call. The source made the active and inactive calls.

Some test systems named below: SK-MEL-2 melanoma; EKVX NSCLC; SN12C renal; UO-31 renal; TK-10 renal; ACHN renal; CAKI-1 renal; CCRF-CEM leukemia; MOLT-4 leukemia; SR leukemia; RPMI-8226 leukemia; OVCAR-8 ovarian; OVCAR-5 ovarian; OVCAR-4 ovarian; SK-OV-3 ovarian; IGROV1 ovarian; OVCAR-3 ovarian; HS 578T breast; NCI/ADR-RES ovarian; A498 renal.
Experiment in all cases: NCI-60 one-dose screen, 48 h (100 = growth as untreated, 0 = no growth, -100 = all killed)
What all share (conditions): 10 µM unless noted

Take `CCN1CCN(c2nc(NNC(=O)Cc3ccccc3)nc(N3CCN(C(c4ccccc4)c4ccccc4)CC3)n2)CC1`: the growth in the assay on SK-MEL-2 melanoma is 37.6%; in the assay with EKVX NSCLC it was 75.7%; in the assay with SN12C renal it was 77.9%; in the assay on UO-31 renal it was 61.7%; in the assay on TK-10 renal, 89.1%; in the assay with ACHN renal, 86.4%. The growth in the assay with CAKI-1 renal is 39.5%; in the assay on CCRF-CEM leukemia it was 42.6%; with MOLT-4 leukemia it was 38.5%; with SR leukemia, -22.3% (active); in the assay with RPMI-8226 leukemia, 36.6%; in the assay with OVCAR-8 ovarian, 64.4%. In addition, the growth with OVCAR-5 ovarian is 102%; with OVCAR-4 ovarian, 86.6%; with SK-OV-3 ovarian, 114%; in the assay with IGROV1 ovarian, 64.1%; in the assay on OVCAR-3 ovarian, 46.2%; in the assay with HS 578T breast, 96.1%. Besides, the growth in the assay with NCI/ADR-RES ovarian is 90.4%.

Take `COP(=O)(OC)C(c1ccccc1)(c1ccccc1)c1ccccc1`: the growth in the assay with SK-MEL-2 melanoma is 101%; in the assay with EKVX NSCLC, 101%; in the assay with SN12C renal, 97.7%; in the assay with UO-31 renal, 113%; in the assay with TK-10 renal, 69%; with ACHN renal it was 107%. Also, the growth in the assay on CAKI-1 renal is 83%; in the assay on A498 renal, 93%; in the assay with CCRF-CEM leukemia, 84.3%; in the assay on MOLT-4 leukemia it was 46.5%; in the assay on RPMI-8226 leukemia, 87.5%; in the assay with OVCAR-8 ovarian, 94.6%. The growth is 101% in the assay on OVCAR-5 ovarian; 93.2% in the assay with OVCAR-4 ovarian; 108% in the assay on SK-OV-3 ovarian; -9.3% (active) with IGROV1 ovarian; 86.7% in the assay with OVCAR-3 ovarian; 94.5% with HS 578T breast. The growth in the assay on NCI/ADR-RES ovarian is 95.9%.

`N#Cc1c(-c2ccccc2)cc(-c2ccccc2)n(CCCCC(=O)O)c1=O`: the growth in the assay on SK-MEL-2 melanoma was 96.6%; in the assay with EKVX NSCLC, 89.4%; in the assay on SN12C renal it was 96.8%; with UO-31 renal, 86%; in the assay on TK-10 renal, 99.9%; in the assay on ACHN renal, 100%. The growth in the assay on CAKI-1 renal is 86.8%; in the assay on CCRF-CEM leukemia, 87.7%; in the assay with MOLT-4 leukemia it was 107%; with SR leukemia, 65.1%; in the assay on RPMI-8226 leukemia, 96.2%; with OVCAR-8 ovarian, 96%. In addition, the growth in the assay with OVCAR-5 ovarian is 98%; with OVCAR-4 ovarian it was 115%; in the assay on SK-OV-3 ovarian, 136%; with IGROV1 ovarian, 102%; with OVCAR-3 ovarian, 101%; in the assay on HS 578T breast it was 101%. Also, the growth in the assay on NCI/ADR-RES ovarian was 80.5%.

Turning to `CC1c2ccccc2-c2ccccc2N1C` (stereo unspecified), the growth with SK-MEL-2 melanoma was 101%; with EKVX NSCLC, 124%; in the assay with SN12C renal, 89.6%; in the assay with UO-31 renal it was 70.7%; in the assay on TK-10 renal it was 94.3%; in the assay on ACHN renal it was 103%. Further, the growth with CAKI-1 renal is 95.7%; with CCRF-CEM leukemia, 101%; in the assay on MOLT-4 leukemia, 103%; in the assay with SR leukemia, 96.3%; in the assay with RPMI-8226 leukemia, 90.5%; in the assay with OVCAR-8 ovarian it was 106%. Also, the growth was 101% in the assay on OVCAR-5 ovarian; 110% in the assay with OVCAR-4 ovarian; 101% in the assay on SK-OV-3 ovarian; 98.3% in the assay on IGROV1 ovarian; 104% with OVCAR-3 ovarian; 112% with HS 578T breast. In addition, the growth in the assay with NCI/ADR-RES ovarian was 108%.

For `COc1ccc2c(c1)c(CC(=O)[Se]C)c(C)n2C(=O)c1ccc(Cl)cc1`, the growth in the assay on SK-MEL-2 melanoma was 12.4%; in the assay on EKVX NSCLC it was -26.7% (active); with SN12C renal it was -4.23% (active); with UO-31 renal, 14.7%; in the assay with TK-10 renal, -58.4% (active); with ACHN renal, 10.4%. Further, the growth with CAKI-1 renal is -35.1% (active); with CCRF-CEM leukemia, 13%; in the assay on MOLT-4 leukemia it was 6.33% (active); in the assay on SR leukemia it was 13.4%; in the assay with RPMI-8226 leukemia, 62.6%; in the assay with OVCAR-8 ovarian, -46.9% (active). Besides, the growth in the assay on OVCAR-5 ovarian is 36.8%; in the assay with OVCAR-4 ovarian it was 37.2%; in the assay on SK-OV-3 ovarian it was 40.7%; with IGROV1 ovarian, -3.14% (active); in the assay on OVCAR-3 ovarian it was -12.4% (active); in the assay with HS 578T breast it was 8.49% (active). Further, the growth in the assay on NCI/ADR-RES ovarian was 3.71% (active).

For `N/C(=N\C(N)=N\c1nc2ccccc2s1)c1ccnc(Cl)c1`, the growth with SK-MEL-2 melanoma is 29%; in the assay on EKVX NSCLC, 51.3%; in the assay with SN12C renal it was 57.6%; in the assay on UO-31 renal it was 56.5%; in the assay with TK-10 renal, 75.7%; with ACHN renal, 47.8%. The growth was 21.6% in the assay with CAKI-1 renal; 19.2% in the assay on CCRF-CEM leukemia; 33.6% in the assay with MOLT-4 leukemia; 18.9% with SR leukemia; 15.2% with RPMI-8226 leukemia; 39.5% in the assay with OVCAR-8 ovarian. The growth with OVCAR-5 ovarian is 57.9%; with OVCAR-4 ovarian, 79.1%; in the assay with SK-OV-3 ovarian it was 48.5%; in the assay on IGROV1 ovarian, 37.2%; with OVCAR-3 ovarian it was 4.62% (active); with HS 578T breast it was 25.7%. For the same compound, the growth in the assay with NCI/ADR-RES ovarian was 18.3%.

Consider `O=C(/C=C/c1ccc([N+](=O)[O-])cc1)c1ccc2c3c(cccc13)CC2`, for which the growth was -24.8% (active) in the assay on SK-MEL-2 melanoma; 87.3% with EKVX NSCLC; 89.8% in the assay with SN12C renal; 19.2% in the assay with UO-31 renal; 107% in the assay with TK-10 renal; 99.1% with ACHN renal. For the same compound, the growth is 72.1% in the assay on CAKI-1 renal; -63.2% (active) in the assay on A498 renal; 35.5% with CCRF-CEM leukemia; 62.7% in the assay on MOLT-4 leukemia; -14.1% (active) in the assay with RPMI-8226 leukemia; 28.7% in the assay with OVCAR-8 ovarian. The growth in the assay on OVCAR-5 ovarian is 89.8%; in the assay with OVCAR-4 ovarian, 75.8%; with SK-OV-3 ovarian, 91.4%; in the assay with OVCAR-3 ovarian, 66.9%; in the assay on HS 578T breast it was -4.95% (active); in the assay with NCI/ADR-RES ovarian it was 83.3%.

As for `Cc1cc(=O)[nH]c(/C(=N/Nc2ccccc2)C(=O)c2ccc(Cl)cc2)n1`, the growth was 102% with SK-MEL-2 melanoma; 103% in the assay with EKVX NSCLC; 93.2% in the assay on SN12C renal; 116% with UO-31 renal; 65.5% in the assay on TK-10 renal; 111% in the assay on ACHN renal. Moreover, the growth was 104% in the assay with CAKI-1 renal; 84% in the assay with A498 renal; 66% in the assay on CCRF-CEM leukemia; 39.8% with MOLT-4 leukemia; 96.6% with RPMI-8226 leukemia; 92.8% with OVCAR-8 ovarian. In addition, the growth was 117% in the assay with OVCAR-5 ovarian; 111% in the assay with OVCAR-4 ovarian; 98.3% in the assay with SK-OV-3 ovarian; 17.6% with IGROV1 ovarian; 97.5% in the assay with OVCAR-3 ovarian; 83.6% with HS 578T breast. Further, the growth with NCI/ADR-RES ovarian was 106%.
